Pf Dd2 inh – blocks in vitro growth of P. falciparum Dd2. P. falciparum Dd2 growth, SYBR Green, 72 h. Potency, µM (highest dose often 28.9 µM), most hits filed as inhibitors. 4.3% of 120,000 active. AID 1347417; active = well fitted inhibition curve with a large enough effect; note: nearly all actives have a fitted effect of over 65% in size
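Infected erythrocytes (Dd2, 0.3% parasitemia, 2.5% hematocrit final) are added to compound in RPMI-1640/Albumax II medium, grown 72 h at 37C in low oxygen, then lysed with saponin/Triton-X containing SYBR Green and read by fluorescence.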
Each line names hits and unclear results; the compound was inactive in the other large screens. This is one part of a sample in which hits are shown more often than they occur.

O=C(CN1C(=O)CNC1=O)N1CCCN(C(=O)c2ccoc2)CC1	none
COCCNC(=O)c1nc(-c2cccnc2)c2cnccn12	none
CCn1nc(-c2ccccc2CN2CCOCC2)nc1N(C)C	none
COC[C@]1(O)CCN(S(=O)(=O)c2ccccc2OC)CC1(C)C	none
Cc1nc(C2CCCC2)cc([C@H]2CN3CC[C@H]2C[C@@H]3CNC(=O)CCCC(=O)O)n1	none
CCOc1ccccc1C1NC(=O)N(CC(=O)Nc2cc(C)ccc2OC)C2=C1C(=O)OC2 (configuration not stated)	none
CCc1ccc(-n2c(=O)c3c4c(sc3n(Cc3ccc(F)cc3)c2=O)CCCC4)cc1	none
O=C(NC1CC1)c1cc(C2CC2)nc2onc(C3CCNCC3)c12	none
COc1ccc(-n2cc(CN3CCCC(CO)C3)c(-c3cccc(F)c3)n2)cc1 (configuration not stated)	Pf Dd2 inh 13µM
O=C(CCC1CCCN(Cc2cc3c(cc2Cl)OCO3)C1)Nc1ccccc1F (configuration not stated)	none
COc1ccc(-n2cc(CN3CCN(C)C(C)C3)c(-c3cccc(F)c3)n2)cc1 (configuration not stated)	none
Cc1cc(C)c(CNC(=O)c2nc(-c3ccccc3)cc3c2ccn3C(C)C)c(=O)[nH]1	none
CC(C)c1nc2c(c(-c3ccc(O)cc3)n1)CN(C(=O)C1CC1)CC2	none
Cc1c(CNC2CCCCCC2)c(C(=O)O)c(C)n1Cc1ccc(F)cc1	none
Cc1ccc(-c2c(C)n3c4c(=O)n(C)c(=O)n(C)c4nc3n2-c2cccc(O)c2)cc1	Pf Dd2 inh 10µM
O=[S+]1([O-])NCC2(CCN(CC3CCOCC3)C2)Oc2ncccc21 (configuration not stated)	none
CC(=O)Nc1ccc(S(=O)(=O)NC[C@H]2C[C@@H]3CCN2C[C@@H]3c2cc(-c3ccco3)nc(C)n2)cc1	none
COc1ccc(NC(=O)OC[C@H]2C[C@@H]3CCN2C[C@@H]3c2cc(C3CCCC3)nc(-c3ccncc3)n2)cc1	Pf Dd2 inh 1.78µM
Cn1c([C@H]2CCN(Cc3ccccc3)C2)nc2ccccc21	none
CN(C)C(=O)c1cc2c(s1)CCC(C(=O)N1CCN(c3ccccn3)CC1)C2 (configuration not stated)	none
COc1ccc(-c2nn(-c3ccccc3)cc2CN2CCN3CCCC3C2)c(F)c1 (configuration not stated)	Pf Dd2 inh 7.1µM
Cc1cc2ncc(C(=O)N3CCOCC3)cn2n1	none
O=C(c1ccc(N2CCCC(CO)C2)nc1)N1CCC(N2CCOCC2)CC1 (configuration not stated)	none
CC(C)CN1Cc2ccccc2-n2ccnc2C12CCN(C(=O)C(C)C)CC2	none
O=C1c2c(nc(COc3ccc(F)cc3F)n2Cc2ccccc2)NCCN1Cc1ccccc1F	none
O=C(NCc1cccs1)C1CN(S(=O)(=O)c2cccnc2)CC12CCCCC2 (configuration not stated)	none
c1ccc(OCCn2c(COc3ccccc3)nc3ccccc32)cc1	none
Cn1ncc(N2CCCC(CC(=O)NCc3cccc(F)c3)C2)cc1=O (configuration not stated)	none
C[S+](=O)([O-])c1ccc(-c2nc(C(=O)NCCc3ccc(Cl)cc3)n3ccncc23)cc1	Pf Dd2 inh 8.91µM
CC(C)(C)c1noc(-c2nnn3c2COC(c2ccc(Cl)cc2)C3)n1 (configuration not stated)	none
CCc1c(C)sc2c1CCN(Cc1ccc(F)cc1)C2c1ccccc1 (configuration not stated)	Pf Dd2 inh 3.2µM
CCOc1ccc(NC(=O)N2CC3CC(C2)[C@H]2CCCC(=O)N2C3)cc1 (some centres not stated)	none
CC1=C[C@@H](CNC2CCN(C)CC2)[C@H](C(C)C)C[C@H]1Cc1nc2ccc(F)cc2[nH]1	none
COc1cc(NC(=O)Cn2cccc2-c2nc(-c3ccc(OC)c(F)c3)no2)cc(OC)c1	none
Cc1ccc(N(CC(=O)N[C@H]2C[C@@H]3OCC[C@H]23)S(C)(=O)=O)cc1	none
N#Cc1ccc(CN2CCC(c3nn(Cc4ccccc4)c(=O)[nH]3)CC2)cc1	none
Cc1nc(-c2ccc(C(F)(F)F)cc2)cc([C@H]2CN3CC[C@H]2C[C@@H]3CNC(=O)N2CCOCC2)n1	none
Cc1nc(-c2cccs2)cc([C@H]2CN3CC[C@H]2C[C@@H]3CNC(=O)Nc2cccc(C(F)(F)F)c2)n1	Pf Dd2 inh 8.91µM
CN1CC(=O)N(C2CCCC2)Cc2c(NCC3CC3)ncnc21	none
O=C(COc1cccc(-c2nnc3n2CCCC3)c1)NCc1ccccc1	none
CCCn1c2ccccc2c2cnn(CC(=O)N3CCCC(C)C3)c(=O)c21 (configuration not stated)	none
O=C(Nc1ccc(-c2nnc3n2CCCC3)cc1)Nc1ccccc1F	none
COc1ccc(CNC(=O)N2CCC3(CC2)CC(N2CCOCC2)CCO3)cc1 (configuration not stated)	none
CCOc1ccc(C(=O)Nc2c(C)nc(Nc3ccccc3)nc2Nc2ccccc2)cc1OCC	Pf Dd2 inh 13µM
C#CCNC(=O)C[C@@H]1C[C@@H](C(C)C)[C@H](CO)C=C1C	none
CC(C)(C)c1ccc(NC(=O)OC[C@H]2C[C@@H]3CCN2C[C@@H]3c2cc(C3CCCC3)nc(-c3ccncc3)n2)cc1	Pf Dd2 inh 1µM
O=C(NCCc1ccccc1)c1ccc2nc(CCc3ccccc3)oc2c1	none
Cc1ccc(-c2nnc(Nc3ccc(Cl)c(Cl)c3)c3ccccc23)cc1S(=O)(=O)N(C)C	Pf Dd2 inh 10µM
CN(C)C(=O)c1cc2c(s1)CCC(C(=O)N1CCN(c3ccccc3)CC1)C2 (configuration not stated)	none
CCc1ccc(-n2c(-c3ccccc3)c(C)n3c4c(=O)n(C)c(=O)n(C)c4nc23)cc1	none
CCN1CCN(C(=O)c2ccc3nccn3c2)CC1	none
O=C(CCC1CCCC1)N1CCCCCC1CN1CCOCC1 (configuration not stated)	none
O=C(O)C1CCCN(Cc2ccccc2OCCCN2CCOCC2)C1 (configuration not stated)	none
COCCNC(=O)N1CCC2(C1)C(=O)N(C)c1ccc(OC)cc12 (configuration not stated)	none
COc1cccc(NC(=O)C2(C)COCc3cnc(Nc4ccccc4)nc32)c1 (configuration not stated)	none
Cc1cccc(Nc2nnc(-c3ccc(C)c(S(=O)(=O)N4CCCCC4)c3)c3ccccc23)c1	none
Cn1nc(-c2ccc3ccccc3c2)cc1[C@H]1CN2CC[C@H]1C[C@@H]2CNS(=O)(=O)c1cccs1	Pf Dd2 inh 12.6µM
COc1cc(NC(=O)CSc2nc3ccccc3nc2Cc2ccc(Cl)cc2)cc(OC)c1	none
O=C(Cc1cccnc1)N1CCC(N2C(=O)C(O)C23CCCCC3)CC1 (configuration not stated)	none
COCC(=O)Nc1nc2c(s1)C[C@@H]1[C@](C)(CO)[C@H](O)CC[C@@]1(C)[C@@H]2CC(=O)N1CCC(C)CC1	none
COc1ccc(C(=O)NC[C@H]2C[C@@H]3CCN2C[C@@H]3c2cc(-c3ccc(F)cc3)nn2C)cc1	none
CCOc1ccc(CN2C(=O)c3ccccc3Sc3ccc(C(=O)N4CCN(C)CC4)cc32)cc1	Pf Dd2 inh 0.126µM
COc1cc(NC(=O)CSc2nc(-c3ccccc3)no2)cc(OC)c1	Pf Dd2 inh 1.1µM
Cc1cc(C)n(-c2nnc(Nc3ccc(C)c(Cl)c3)c3ccccc23)n1	none
COc1cccc(CN2C[C@@H](F)[C@@H](OCc3nc4ncccc4[nH]3)C2)c1	none
CN(C)c1cccc(C(=O)Nc2ccc(-c3nnc4n3CCCC4)cc2)c1	none
CCn1ncc(N2CCCC(CC(=O)NCc3cc(F)cc(F)c3)C2)cc1=O (configuration not stated)	none
O=C(c1ccccc1OCC1CCCN(Cc2ccc(F)cc2Cl)C1)N1CCOCC1 (configuration not stated)	none
O=C1N[C@@H]2CCN(C(=O)c3ccccc3)[C@@H]2C(=O)N1c1ccccc1	none
Cn1ncc2c(C(=O)NCCc3ccc(Cl)cc3)cc(-c3ccc([S+](C)(=O)[O-])cc3)nc21	none
COc1cccc(C(=O)N2CCC(CC(=O)NCc3ccccc3)C2)c1OC (configuration not stated)	none
CC1CCC2(CC1)NC(=O)N(CC(=O)NC(C)c1ccccc1)C2=O (configuration not stated)	none
Cc1cnc2c(C(=O)N[C@H](C3CCNCC3)C3CC(O)C3)cnn2c1 (some centres not stated)	none
O=C(c1cncnc1)N1C[C@@H](COCC2CC2)[C@H](c2ccccn2)C1	none
